NTR1 agonist: agonists of human neurotensin receptor NTR1. activation, % at 20 µM. actives 0.17% (n = 330,000). AID 493036. NTR1-U2OS beta-arrestin-GFP spot imaging, agonist mode. P30989;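 active means activation at or above 40% of the spot to cytoplasm intensity ratio, with at least 20 cells analyzed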;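 further: 0% = DMSO without peptide and 100% = 100 nM NTR1 peptide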
Target sequence (P30989 whole entry, looked up): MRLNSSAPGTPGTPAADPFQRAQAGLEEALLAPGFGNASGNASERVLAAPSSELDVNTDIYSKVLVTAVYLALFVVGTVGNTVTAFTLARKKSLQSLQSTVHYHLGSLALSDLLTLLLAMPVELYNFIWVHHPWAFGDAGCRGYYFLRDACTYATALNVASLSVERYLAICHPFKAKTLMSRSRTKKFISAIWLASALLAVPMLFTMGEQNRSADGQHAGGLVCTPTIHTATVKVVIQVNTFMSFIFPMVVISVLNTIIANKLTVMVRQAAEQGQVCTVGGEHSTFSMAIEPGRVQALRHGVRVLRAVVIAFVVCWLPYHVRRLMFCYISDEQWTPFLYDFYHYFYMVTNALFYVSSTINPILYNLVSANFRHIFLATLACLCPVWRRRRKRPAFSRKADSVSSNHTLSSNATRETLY
V-ATPase pH: alters yeast V-ATPase proton transport. response, % at 10 µM. S. cerevisiae, pHLuorin cytosolic pH fluorescence. actives 0.37% (n = 350,000); in the data active means response mostly above about 7.3%, no sharp cut-off; inactive means mostly below about 5.4%; further: actives read high
CRFR2-BP ag: agonists of human CRF-binding protein/CRF-R2 receptor complex. HEK293 CRF-R2/CRF-BP, calcium dye fluorescence (FLIPR); percent of saturating CRF peptide response. activation, % at 13.2 µM. actives 0.46% (n = 350,000). AID 588473;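 active means activation of at least 50%, plus an integration ratio under a set limit after plate pattern correction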;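 further: plate controls were neutral control wells without compound for no effect and CRF at EC100 for full effect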
CRFR2-BP antag: blocks CRF-induced signaling of the CRF-BP/CRF-R2 complex; HEK293 CRF-R2/CRF-BP, CRF-induced calcium fluorescence; AID 588475; inhibition, % at 11.8 µM; actives 0.59% (n = 350,000);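 active means inhibition of the ligand-induced calcium signal above about 50% at the single tested concentration, limit read from the data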
* hit, by the source's call; . = no result shown. Hits are enriched below; roughly 1.5% of the tested compounds scored in any of these assays.

SMILES	NTR1 agonist	V-ATPase pH	CRFR2-BP ag	CRFR2-BP antag
O=C(OCC(=O)N1CCN(c2ccccc2)CC1)c1ccccn1	.	-6	1	53*
COc1ccc(S(=O)(=O)N2CCN(C(=O)CC3CC4CCC3C4)CC2)cc1 (stereo unspecified)	-1	1	-2	7
CC(=O)Nc1ccccc1C(=O)N1CCN(Cc2ccc3c(c2)OCO3)CC1	1	-6	1	-1
CCOc1ccc(S(=O)(=O)N2CCN(C(=O)c3cccnc3)CC2)cc1	-1	1	-1	-1
CC(=O)NCc1ccc(C(=O)O)cc1	0	-2	0	86*
CCCCn1c(N)c(N(Cc2ccccc2OC)C(=O)CN2C(=O)NC(C)(c3ccccc3)C2=O)c(=O)[nH]c1=O (stereo unspecified)	0	0	0	5
COc1ccc2c(c1)[nH]c1c(N3CCN(Cc4ccc5c(c4)OCO5)CC3)ncnc12	43*	0	-1	-24
O=CN/N=C/c1c(O)ccc2ccccc12	-1	1	88*	-62
COC(=O)NN1C(=O)C(c2ccccc2)=C(c2ccc(Cl)cc2)C1=O	0	3	-4	51*
CC1(C)CC(NCCC(c2ccccc2)c2ccco2)CCO1 (stereo unspecified)	3	-1	0	97*
CC(C)C[C@H](NC(=O)[C@H](Cc1ccccc1)n1c(=O)[nH]c2ccccc2c1=O)C(=O)N1CCC[C@@H]1C(=O)O	-1	0	4	-3
CCOC(=O)c1c(C)[nH]c(C(=O)CSc2ccccc2)c1C	0	14*	1	5
O=C(Nc1ccccc1Cl)OC1CCCCC1	-1	-3	0	-26
CCOC(=O)c1ccc(S(=O)(=O)N2CCN(CCc3ccncc3)CC2)cc1	2	3	-1	10
COC1=CC(=Cc2c(N)n3nc(CC(=O)N4CCCCC4)sc3nc2=O)C=C(OC)C1=O	0	2	173*	-135
O=c1oc(CCO)cc2ccc(Br)cc12	1	4	0	66*
CCOC(=O)c1cc(C(C)(C)C)oc1CNC(=O)c1c(C)oc2c1CCCC2	0	2	1	-5
CC(=O)N1CCN(c2ccc(NC(=O)c3ccc4c(c3)OCCO4)cc2Cl)CC1	1	-2	0	-1
Cc1ccc(OCC(=O)NNC(=O)c2ccco2)c(C)c1	-1	-1	0	13
Cc1ccc(OCn2c(=O)sc3ccccc32)cc1	0	6	-2	55*
CC(C)c1ccc2oc(=O)cc(CN3CCCCC3)c2c1	1	3	-1	14
COc1ccc2[nH]c(C(=O)N3CCN(Cc4ccccc4)CC3)cc2c1OC	0	-2	1	0
OCc1cc(-c2ccc(Cl)c(Cl)c2)on1	-1	-1	0	16
Nc1nn2c(-c3ccccc3)cc(=O)[nH]c2c1N=Nc1ccc(Br)cc1	.	8	-1	73*
Cc1ccc2c(c1)c(/C=C/c1cc[n+](C)cc1)c(C)n2C	-4	0	53*	-73
SMILES	NTR1 agonist	V-ATPase pH	CRFR2-BP ag	CRFR2-BP antag
C[C@@H]1CN([C@H](C)CO)C(=O)CCCn2nncc2CO[C@H]1CN(C)Cc1ccc(Cl)c(Cl)c1	.	-3	3	7
O=C(NCc1ccccc1Br)c1cccc2c1C(=O)c1ccc(N3CCOCC3)cc1S2(=O)=O	6	.	.	.
CCn1cc(CN2CCC(n3nccc3NC(=O)c3ccc(OC)cc3)CC2)cn1	0	-7	1	-2
CN1CCc2c(sc(NC(=O)c3ccc(S(=O)(=O)N4CCc5ccccc54)cc3)c2C(N)=O)C1	15	.	.	.
CCC1(c2ccc(F)cc2)NC(=O)N(CC(=O)Nc2cccnc2Cl)C1=O (stereo unspecified)	0	3	23	-15
Cc1ccccc1NC1=C/C(=N\S(=O)(=O)c2cccs2)c2ccccc2C1=O	40*	1	-1	-3
CCCCC(CC)CN=C(N)NC(N)=NCCCCCCN=C(N)NC(N)=NCC(CC)CCCC (stereo unspecified)	1	84*	112*	-71
CNC(=O)CN(C1CCCCC1)S(=O)(=O)c1ccc(F)cc1	0	4	-6	56*
CC(C)(C)OC(=O)N1CCC(c2cc(=O)n3[nH]cc(C(=O)NC4CCCC4)c3n2)CC1	1	2	0	51*
C/C(=N\NC(=S)Nc1ccc(C)cc1)c1cccc(N)c1	0	-2	179*	17
CCN(CC(=O)Nc1ccc(S(=O)(=O)N2CCCCC2)cc1)Cc1ccccc1	0	-5	1	2
Cc1cc(C)c(C)c(S(=O)(=O)N(C)CCc2ccccn2)c1C	0	-4	5	-8

Compound activity: PubChem, several laboratories
